# This is a sample that favours compounds with a hit; in the whole collection about 19% have one here.
# IL-1B inflam inh: qHTS for Inhibitors of Inflammasome Signaling: IL-1-beta AlphaLISA Primary Screen. THP-1 LPS/ATP IL-1B secretion, AlphaLISA, 16 h; active compounds read low. activity change, % at 57.5 µM. 4.7% of 360,000 active; in the data active means activity change below about -50%; inconclusive means mostly about -30% to -49%; further: on the % scale 0 is the no-effect control and ±100 the full control effect
#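 THP-1 cells pretreated 1 hr with compounds (up to 57.5 uM final), then stimulated with LPS (250 ng/mL final) plus ATP (1.25 mM final); secreted IL-1B measured by AlphaLISA after 16 hr, decreased signal indicating inhibition.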
# HepG2 tox: qHTS for Inhibitors of TGF-b: Cytotox Counterscreen; HepG2 CAGA-GFP viability, ATP luminescence, 18 h; Potency, µM (doses to about 46.1 µM), without a hit: top-dose activity change, negative = cytotoxicity, hits mostly cytotoxic; 0.76% of 410,000 active; AID 588856, 2011; further: potency means the concentration at half of the fitted maximal effect
#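 HepG2 CAGA-GFP cells (1000/well, DMEM with 1% FBS) received compound, then TGF-beta at 500 pg/mL final, and were incubated 18 hours at 37 degrees C. Viability was read by CellTiter-Glo luminescence. Media-only wells were set as complete cell-killing and DMSO as no toxicity.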
# DT40 TDP1 no CPT: qHTS for Inhibitors of human tyrosyl-DNA phosphodiesterase 1 (TDP1): qHTS in cells in absence of CPT | DT40 Tdp1-/- hTDP1 cells, no CPT, ATP luminescence, 48 h | 15% of 420,000 active | Potency, µM (titrated, usually from 46.2 µM), without a hit: at the top dose activity change, negative = growth inhibition, actives largely listed as inhibitors | AID 686978, 2013; further: potency means the concentration at half of the fitted maximal effect; on the % scale 0 is the no-effect control and ±100 the full control effect; nearly all actives have a fitted effect of over 55% in size
#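 Luminescent ATP content (CellTiter-Glo) served as the growth readout. Knockout chicken DT40 cells expressing human TDP1 were exposed to compounds without camptothecin for a minimum 48 hr at 37 °C.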
# TGFb inhibitor: qHTS for Inhibitors of TGF-b | HepG2 CAGA-GFP TGF-b/SMAD3 reporter, GFP fluorescence, 18 h; TGF-beta stimulated, 500 pg/mL final | Potency, µM (doses to about 46.1 µM), without a hit: at the top dose activity, negative = inhibition, most hits filed as inhibitors | 1.2% of 410,000 active | AID 588855, 2011; further: potency means the concentration at half of the fitted maximal effect; on the % scale 0 is the no-effect control and ±100 the full control effect; nearly all actives have a fitted effect of over 65% in size
#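 Read-out: total well GFP (ex488/em500-530) summed from mean per-cell fluorescence. Cells: HEPG2 CAGA-GFP, 1% FBS DMEM, 18 h at 37 degrees C with 500 pg/mL final TGF-beta. Unstimulated wells served as the full-inhibition control; stimulated DMSO wells = 0%.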
# TDP1 cell CPT: qHTS for Inhibitors of human tyrosyl-DNA phosphodiesterase 1 (TDP1): qHTS in cells in presence of CPT. 12% of 420,000 active. chicken DT40 Tdp1-/-;hTDP1 cells + 20 nM CPT, ATP luminescence, 48 h. Potency, µM (series often up to 46.2 µM), inactives show at the top dose activity change, negative = growth inhibition, usual class: inhibitors. AID 686979, 2013; further: potency means the concentration at half of the fitted maximal effect; on the % scale 0 is the no-effect control and ±100 the full control effect; nearly all actives have a fitted effect of over 55% in size
#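 Chicken DT40 Tdp1-/- cells complemented with human TDP1, 400 cells/well, exposed to compounds plus 20 nM camptothecin for at least 48 h at 37 C; viability read as ATP content by CellTiter-Glo luminescence.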
# TDP1 inh: qHTS Assay for Inhibitors of Tyrosyl-DNA Phosphodiesterase (TDP1). Tyrosyl-DNA phosphodiesterase 1 (Homo sapiens), Q9NUW8. recombinant TDP1, AlphaScreen DNA substrate cleavage. Potency, µM (titrated, usually from 130 µM), for the others: at the top dose activity change, negative = inhibition, most hits filed as inhibitors. 0.28% of 350,000 active. AID 485290, 2010; further: potency means the concentration at half of the fitted maximal effect; on the % scale 0 is the no-effect control and ±100 the full control effect; nearly all actives have a fitted effect of over 40% in size
# Target sequence (Q9NUW8 whole entry, looked up): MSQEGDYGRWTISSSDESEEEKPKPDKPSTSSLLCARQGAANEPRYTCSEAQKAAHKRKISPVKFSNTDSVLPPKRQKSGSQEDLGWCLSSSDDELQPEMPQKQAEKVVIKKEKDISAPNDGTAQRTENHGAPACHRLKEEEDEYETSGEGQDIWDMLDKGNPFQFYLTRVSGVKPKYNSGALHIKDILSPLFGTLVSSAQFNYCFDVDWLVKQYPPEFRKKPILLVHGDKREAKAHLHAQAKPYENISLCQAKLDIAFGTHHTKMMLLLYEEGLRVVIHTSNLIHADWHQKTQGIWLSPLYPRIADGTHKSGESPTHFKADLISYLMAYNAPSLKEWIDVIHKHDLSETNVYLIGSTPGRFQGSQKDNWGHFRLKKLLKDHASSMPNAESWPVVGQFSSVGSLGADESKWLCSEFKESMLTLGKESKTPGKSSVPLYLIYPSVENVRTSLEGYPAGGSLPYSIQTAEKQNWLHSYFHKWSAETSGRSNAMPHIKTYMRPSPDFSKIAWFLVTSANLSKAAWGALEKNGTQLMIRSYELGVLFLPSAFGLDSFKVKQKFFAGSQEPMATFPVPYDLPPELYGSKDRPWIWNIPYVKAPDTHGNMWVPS
#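 AlphaScreen read-out: signal falls as enzyme removes the 3' tyrosine-FITC from a 5'-biotinylated DNA oligo (15 nM, 5 min, RT). Enzyme was E. coli-made recombinant Tdp1 at 1 nM, exposed to compound for 15 min beforehand; beads 10 ug/ml, 10 min.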
# Starred values were filed as active, the others as inactive; i = inactive; ? = inconclusive; · = not tested or not shown; ! = not active in a repeat; [ ] = another dose, or the depositor's remark. Unless noted, the call rests on the fitted dose curve; in most records, active means well fitted curve in the direction sought with a large enough effect; inconclusive means small, poorly fitted or top-dose-only effect, or another doubt; inactive means no such curve, though single readings can be large; an effect the other way counts as inactive or inconclusive.
SMILES,IL-1B inflam inh,HepG2 tox,DT40 TDP1 no CPT,TGFb inhibitor,TDP1 cell CPT,TDP1 inh
COc1ccc(/C=C/C(=O)N(C)C2CCCCC2)cc1Br,-67.9*,-5.5%,?,-6.7%,?,3.6%
C=C(C)Cn1c(SCC(=O)O)nnc1-c1ccc(OC)cc1,0.0,8.3%,-2.9%,6.5%,-1.0%,-3.4%
CC(C)=CCC/C(C)=C/CNC(=O)C[C@H]1C[C@H](C(=O)N2CCOCC2)[C@@]2(CCC3CCCC3)c3[nH]c4cc(-c5ccco5)ccc4c3CCN2C1=O,-22.1,1.6%,?,?,18.4µM*,1.2%[56.1 µM]
CCOC(=O)N1CCC(NC(=O)c2cc(C(=O)Nc3cccc(C(F)(F)F)c3)ccc2CO)CC1,23.4,-33.5%,3.26µM*,?,5.17µM*,6.0%
COc1cc(C(C#N)N2N=C(c3ccccc3)CC2c2ccccc2)ccc1O (stereo not drawn),-0.3,-5.1%,-14.4%,29.7%,?,-5.9%
CC(C)(C)c1ccc(C(=O)N2CCC(c3noc(-c4ccc(S(=O)(=O)N5CCCC5)cc4)n3)CC2)cc1,·,-12.9%,18.4µM*,-3.0%,20.6µM*,-7.0%
CCc1ccccc1NC(=O)CN1C(=O)CCSc2ccc(S(=O)(=O)N3CCCC3)cc21,·,-27.2%,?,0.9%,?,1.8%
Cc1ccc(CN2CCCn3nc(C(=O)NCC(C)c4ccccc4)cc3C2=O)cc1 (stereo not drawn),·,-44.2%,16.4µM*,-29.1%,?,6.2%
O=C(Nc1ccc(Cl)cc1)Nc1nc(-c2ccccc2O)cs1,-68.7*,-34.8%,4.61µM*,?,5.17µM*,-3.8%
O/N=C1/CC/C(=N\O)c2nn(-c3ccccc3)nc21,-64.9*,-26.9%,9.2µM*,5.0%,14.6µM*,8.7%
Cc1cccc(C)c1OCC(O)CN1CCN(c2ccccn2)CC1 (stereo not drawn),16.4,3.5%,-6.2%,?,4.1%,0.0%
COc1ccc(NC(=O)CSc2nc(C)c3c(c2C#N)CCCC3)cc1,-2.2,4.7%,-12.4%,-0.9%,?,0.0%
O=C(CNc1ccc(C(F)(F)F)cc1[N+](=O)[O-])OCC(=O)c1ccccc1,11.9,-2.8%,-5.6%,6.5%,-0.4%,-2.8%
COc1ccc(NS(=O)(=O)c2cc(C)ccc2C)cc1,28.5,-6.6%,16.4µM*,-13.5%,20.6µM*,-3.1%
CCC(=O)N(CCC(c1ccco1)c1ccccc1OC)Cc1cccs1 (stereo not drawn),?,-20.2%,?,-9.9%,?,-0.7%
O=C(CCSCCc1ccccn1)Nc1ccccc1C(F)(F)F,·,0.0%,-26.4%,-12.1%,-2.2%,-0.9%
Cc1nn(C)c(C)c1CN(C)C(=O)c1cc2n(n1)C(C(F)(F)F)CC(c1cccs1)N2 (stereo not drawn),-5.7,9.5%,16.4µM*,0.0%,25.9µM*,-2.0%
CC(C)(C)c1ccc(/C=N/NC(=S)NC2CCCCC2)cc1,-29.5,-19.9%,11.6µM*,-55.2%,14.6µM*,7.9%
Cc1cc(C)cc(NC(=O)C(=O)NCC(c2ccc3c(c2)OCO3)N2CCOCC2)c1 (stereo not drawn),·,0.4%,-27.3%,-6.1%,-19.3%,8.8%
COc1ccc(NC(=O)CS(=O)(=O)c2cn(CC(=O)N3CCOCC3)c3ccccc23)cc1,-1.1,-0.2%,-5.0%,2.8%,4.3%,0.0%
Cc1ccccc1Nc1sc(C(=O)c2ccc(F)cc2)c(N)c1C(=O)NCCc1ccccc1,·,12.6µM*,18.4µM*,?,?,12.2%
CC[C@H](C)[C@H](NC(=O)[C@H](Cc1ccc(O)cc1)NC(=O)[C@@H](NC(=O)[C@H](CCCNC(=N)N)NC(=O)[C@@H](N)CC(=O)O)C(C)C)C(=O)N[C@@H](Cc1cnc[nH]1)C(=O)N1CCC[C@H]1C(=O)N[C@@H](Cc1ccccc1)C(=O)N[C@@H](Cc1cnc[nH]1)C(=O)N[C@@H](CC(C)C)C(=O)N[C@@H](CC(C)C)C(=O)N[C@H](C(=O)N[C@@H](Cc1ccc(O)cc1)C(=O)N[C@@H](CO)C(=O)O)C(C)C,·,·,·,·,·,14.1%
C=CC[C@@H](CC(=O)OC(C)(C)C)C(=O)OC[C@@H]1CCCN1C(=O)[C@@H](CC=C)CC(=O)N[C@H](CO)Cc1ccccc1,-19.2,-30.2%,?,?,23.1µM*,-0.8%
CCC(Sc1nc2c(sc3ccccc32)c(=O)n1CCCC(=O)NC1CCCC1)C(=O)Nc1cccc(OC)c1 (stereo not drawn),·,-6.4%,?,?,-6.7%,6.9%
O=C(C1CC1)N1CCc2cc(S(=O)(=O)NCC3COc4ccccc4O3)ccc21 (stereo not drawn),-8.1,-7.5%,14.6µM*,-11.6%,?,6.2%
SMILES,IL-1B inflam inh,HepG2 tox,DT40 TDP1 no CPT,TGFb inhibitor,TDP1 cell CPT,TDP1 inh
O=C(CC1C[C@H](C(=O)N2CCOCC2)[C@@]2(CCC3CCCC3)c3[nH]c4ccccc4c3CCN2C1=O)NCc1ccco1 (stereo partly drawn),?,8.2%,?,8.0%,20.6µM*,1.7%
Cc1ccccc1C(=O)N1CCC(C(=O)Nc2ccc(S(=O)(=O)N3CCOCC3)cc2)CC1,27.4,-18.0%,?,0.9%,?,0.7%
C=CCn1c(NCCc2ccccc2)nc2c1c(=O)n(C)c(=O)n2C,-21.1,-42.3%,8.2µM*,-23.7%,9.2µM*,2.1%
COc1ccccc1CNC(=O)C1Cc2cc(S(=O)(=O)N3CCCCC3)ccc2N1C(C)=O (stereo not drawn),-6.3,-0.8%,18.0%,2.3%,2.5%,4.8%
O=C(NC1CCCCC1)N1CCC(c2nc(-c3ccc(S(=O)(=O)N4CCCC4)cc3)no2)CC1,19.8,-47.1%,9.2µM*,?,10.3µM*,-2.1%
Cc1ccc(-n2nnnc2SCC(=O)Nc2ccc(N3CCN(C)CC3)cc2)c(C)c1,1.0,-41.1%,18.4µM*,?,?,8.4%
O=C(NCc1ccc2c(c1)OCO2)c1ccco1,19.9,4.5%,19.3%,20.0%,-6.1%,1.3%
CC(C)OCCCn1c(=O)c2ccccc2n2c(CCC(=O)N3CCN(c4ccccn4)CC3)nnc12,?,-8.0%,?,-0.9%,?,4.0%
C[C@]12C=CC(=O)C=C1CC[C@@H]1C2C(O)C[C@@]2(C)C1CC[C@]2(O)C(=O)COC(=O)CCC(=O)NC(CC(=O)O)C(=O)O (stereo partly drawn),?,0.7%,?,7.1%,-12.6%,·
COc1ccccc1CN1CC(C(=O)NC2CCOCC2)CCC1=O (stereo not drawn),i,-19.5%,-22.3%,6.9%,6.9%,1.0%
Cc1cc2oc(C(=O)Nc3ccc(S(=O)(=O)Nc4ncccn4)cc3)cc(=O)c2cc1C,·,-15.1%,-14.2%,10.1%,-1.6%,4.9%
CC(=O)N1CCC2(CCN(Cc3ccccc3)CC2)CC1,·,·,-2.8%,·,9.6%,·
Cc1ccc(S(=O)(=O)Nc2cc3c(C(=O)OCc4ccccc4)c(C)oc3c3ccccc23)cc1,·,-25.0%,?,-1.4%,?,·
CCCCCn1c(NCc2ccc(OC)cc2)nc2ccccc21,·,-48.5%,23.1µM*,12.6µM*,16.4µM*,3.2%
COc1ccc(C(=O)NC(=S)Nc2ccccc2N2CCCCC2)cc1[N+](=O)[O-],18.3,11.2%,6.51µM*,0.0%,11.6µM*,6.9%
O=C(Nc1cccc(Cl)c1N1CCCC1)c1ccc([N+](=O)[O-])o1,-83.7*,-24.0%,-26.9%,1.5%,-29.5%,8.2%
